Values joined by “and” are separate entries in the source; they are usually repeats but may differ in a detail not shown here. Identical values can stand only once. Results filed as inconclusive are left out. Active and inactive are the calls of the source. Unless noted, the call rests on the fitted dose curve; in most records, active means well fitted curve in the direction sought with a large enough effect in the repeat runs; inconclusive means weak or mixed curves; inactive means no such curve, though single readings can be large; an effect the other way counts as inactive or inconclusive.
Experiments:
[1] = qHTS assay to identify small molecule agonists of H2AX (AID 1224845; active means well fitted activation curve with a large enough effect in the signal ratio in the repeat runs, not every such curve was filed as active; the % refers to the signal ratio)
Procedure, shortened: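 Wild-type CHO-K1 cells, plated overnight, exposed 3hr at 37C to 15 concentrations (0.76% DMSO final). Lysed, then HTRF anti-pH2AX (S139) cryptate and anti-H2AX-d2 antibodies, 24 hr room temperature; 665/620 nm emission read.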

[2] = qHTS assay to identify small molecule agonists of the hypoxia (HIF-1) signaling pathway (AID 1224846; active means well fitted activation curve with a large enough effect in the signal ratio in the repeat runs, not every such curve was filed as active; the % refers to the signal ratio)
Procedure, shortened: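 Steps: seed ME-180 HRE-bla cells (2,000/well, 0.5% dialyzed FBS); incubate 5 hrs at 37C; pin-transfer compounds or DMSO; incubate 17 hrs; add LiveBLAzer B/G substrate CCF4-AM; measure reporter activation by FRET.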

[3] = qHTS assay to identify small molecule agonists of H2AX - cell viability counter screen (AID 1224847; calls by dose curve; further: top concentration of the series differs between compounds; nearly all actives have a fitted effect of over 30% in size)
Procedure, shortened: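 Viability of CHO-K1 (wild type) cells after 3 hr compound exposure was measured by CellTiter-Glo luminescence.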

[4] = qHTS assay to identify small molecule antagonists of the estrogen related receptor (ERR) signaling pathway from Tox21 library (AID 1224848); further: nearly all actives have a fitted effect of over 50% in size
Procedure, shortened: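 Luminescent reporter read-out (ONE-Glo) from NTP's ERR cell line after 18 h treatment at 37 C with DMSO-dissolved Tox21 compounds; cells pre-plated 6 h beforehand at 2,000 per well.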

[5] = qHTS assay to identify small molecule agonists of the estrogen related receptor (ERR) signaling pathway from Tox21 library (AID 1224849; calls by dose curve; further: nearly all actives have a fitted effect of over 15% in size); conditions: ERR reporter cell line, ONE-Glo luciferase, 18 h; at 92.4 µM (top of the series)
Procedure, shortened: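 Agonist signal is luciferase luminescence from an ERR reporter cell line treated 18 h at 37 C with DMSO-dissolved compounds, read 30 min after ONE-Glo addition at room temperature.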

[6] = qHTS RealTime-Glo MT Cell Viability Assay in HepG2 cells - 24 hour (AID 1224867); further: nearly all actives have a fitted effect of over 50% in size
Procedure, shortened: (§1)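 Viability was tracked continuously by NanoLuc luminescence from prosubstrate reduced by living HepG2 cells, at successive time points over 40 h of compound exposure. Cells with reagent were preincubated 5 h at 37 °C before compound addition.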

[7] = qHTS RealTime-Glo MT Cell Viability Assay in HEK293 cells - 32 hour (AID 1224868); further: top concentration of the series differs between compounds; nearly all actives have a fitted effect of over 50% in size
Procedure, shortened: (§2)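 Viability tracked continuously by luminescence as live cells reduce a prosubstrate for NanoLuc; HEK293 cells preincubated 5 h, compound-treated at 37 C, and read at 0, 8, 16, 24, 32 and 40 h.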

[8] = A CellTox Green Cytotoxicity Assay to monitor cytotoxicity in HEK293 cells - 40 hour (AID 1224871); further: nearly all actives have a fitted effect of over 45% in size
Procedure, shortened: (§3)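 Cytotoxicity was tracked continuously in HEK293 cells by a DNA-binding dye excluded from viable cells. Compounds were transferred in DMSO 5 h after seeding; fluorescence was recorded at intervals up to 40 h.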

[9] = qHTS RealTime-Glo MT Cell Viability Assay in HEK293 cells - 16 hour (AID 1224872); further: top concentration of the series differs between compounds; nearly all actives have a fitted effect of over 50% in size
Procedure, shortened: as §2

[10] = qHTS RealTime-Glo MT Cell Viability Assay in HepG2 cells - 8 hour (AID 1224873); further: nearly all actives have a fitted effect of over 55% in size
Procedure, shortened: (§4)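 HepG2 cells (600/well) mixed with RealTime-Glo MT reagent, settled 5 h at 37 C/5% CO2 before compound addition. Nonlytic NanoLuc luminescence from viable-cell prosubstrate reduction read repeatedly during 40 h treatment at 37 C.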

[11] = qHTS RealTime-Glo MT Cell Viability Assay in HEK293 cells - 40 hour (AID 1224874); conditions: RealTime-Glo luminescence; max response: stronger effect = lower value; further: nearly all actives have a fitted effect of over 50% in size
Procedure, shortened: (§5)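 Nonlytic bioluminescent viability monitoring. HEK293 at 600 cells/well with reagent; 5 h settle; compound transfer by pintool; plates held at 37 C and read at set time points.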

[12] = A CellTox Green Cytotoxicity Assay to monitor cytotoxicity in HEK293 cells - 24 hour (AID 1224875); further: nearly all actives have a fitted effect of over 45% in size
Procedure, shortened: as §3

[13] = A CellTox Green Cytotoxicity Assay to monitor cytotoxicity in HepG2 cells - 16 hour (AID 1224876); further: nearly all actives have a fitted effect of over 45% in size
Procedure, shortened: (§6)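 Real-time, homogeneous cytotoxicity readout: dead-cell DNA staining by CellTox Green in HepG2 monolayers, fluorescence measured at timed intervals up to 40 h of continuous compound exposure.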

[14] = qHTS RealTime-Glo MT Cell Viability Assay in HepG2 cells - 32 hour (AID 1224877); further: nearly all actives have a fitted effect of over 55% in size
Procedure, shortened: as §1

[15] = A CellTox Green Cytotoxicity Assay to monitor cytotoxicity in HepG2 cells - 24 hour (AID 1224878); further: nearly all actives have a fitted effect of over 45% in size
Procedure, shortened: as §6

[16] = A CellTox Green Cytotoxicity Assay to monitor cytotoxicity in HepG2 cells - 40 hour (AID 1224879); further: nearly all actives have a fitted effect of over 40% in size
Procedure, shortened: as §6

[17] = qHTS RealTime-Glo MT Cell Viability Assay in HEK293 cells - 0 hour (AID 1224880)
Procedure, shortened: as §5

[18] = A CellTox Green Cytotoxicity Assay to monitor cytotoxicity in HEK293 cells - 32 hour (AID 1224881); further: nearly all actives have a fitted effect of over 40% in size
Procedure, shortened: as §3

[19] = A CellTox Green Cytotoxicity Assay to monitor cytotoxicity in HEK293 cells - 0 hour (AID 1224869); further: nearly all actives have a fitted effect of over 50% in size
Procedure, shortened: as §3

[20] = qHTS RealTime-Glo MT Cell Viability Assay in HepG2 cells - 40 hour (AID 1224870); further: nearly all actives have a fitted effect of over 50% in size
Procedure, shortened: as §4
On the % scale 0 is the no-effect control and ±100 the full control effect.

N#CC(c1ccccc1)c1ccccc1
inactive: Potency [1] | outcome [2] | Potency [3] | Potency [4] | activity change, positive = activation [5] -14.8% and -8.2% | Potency [6] | Potency [7] | Potency [8] | Potency [9] | Potency [10] | max response [11] -11% | Potency [12] | Potency [13] | Potency [14] | Potency [15] | Potency [16] | Potency [17] | Potency [18]

CCOP(=S)(OCC)OP(=S)(OCC)OCC
inactive: Potency [1] | outcome [2] | Potency [3] | Potency [4] | activity change, positive = activation [5] -12.2% and -0.199% | Potency [6] | Potency [7] | Potency [19] | Potency [8] | Potency [9] | Potency [10] | max response [11] 3.87% and 10.7% | Potency [12] | Potency [13] | Potency [14] | Potency [15] | Potency [16] | Potency [17] | Potency [18]

CCNc1nc(Cl)nc(NC(C)(C)C#N)n1
inactive: Potency [1] | outcome [2] | Potency [3] | Potency [6] | Potency [7] | Potency [19] | Potency [8] | Potency [9] | Potency [10] | max response [11] -8.64% and -8.88% | Potency [12] | Potency [13] | Potency [14] | Potency [15] | Potency [16] | Potency [17]

N#Cc1cccnc1
inactive: Potency [1] | outcome [2] | Potency [3] | Potency [4] | activity change, positive = activation [5] 5.82% and 1.56% | Potency [6] | Potency [7] | Potency [20] | Potency [8] | Potency [9] | Potency [10] | max response [11] -3.64% and -3.39% | Potency [12] | Potency [13] | Potency [14] | Potency [15] | Potency [16] | Potency [17] | Potency [18]

Clc1cccc(Cl)c1
inactive: Potency [1] | outcome [2] | Potency [3] | Potency [4] | activity change, positive = activation [5] -0.0986% and 9.44% | Potency [6] | Potency [7] | Potency [20] | Potency [8] | Potency [9] | Potency [10] | max response [11] 0.4% and 0.365% | Potency [12] | Potency [13] | Potency [14] | Potency [15] | Potency [16] | Potency [17]

Brc1ccc(Br)cc1
inactive: Potency [1] | outcome [2] | Potency [3] | Potency [4] | activity change, positive = activation [5] 7.62% and 5.83% | Potency [6] | Potency [7] | Potency [19] | Potency [8] | Potency [9] | Potency [10] | max response [11] 1.04% and 3.61% | Potency [12] | Potency [13] | Potency [14] | Potency [15] | Potency [16] | Potency [17] | Potency [18]

— PubChem BioAssay (Tox21)
